Molecules are shown by their SMILES. Compounds without any hit were thinned out: in the full panel of roughly 83,000, 20% have a hit.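 Method: cells in 96-well plates; compound added at one concentration; 48 h incubation; percent growth measured; values under 10 scored active.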 Calls of active or inactive are those of the source.

For the test, the system named is HL-60(TB) leukemia. The experiment in a line: NCI-60 one-dose screen, 48 h (100 = growth as untreated, 0 = no growth, -100 = all killed). The settings on record: 10 µM unless noted.
Regarding `Nc1c(C(=O)Nc2cccc3ccccc23)sc2nc3c(cc12)CCCCC3`, the growth is -25.9% (active).

With `COc1ccc(-c2[nH]c3ccccc3c2-c2ccc(OC)cc2)cc1`, the growth was 24.6% (inactive). Then `CC(=O)Oc1ccc(Cl)cc1CN(C(C)=O)C1CCCCC1`, with 92.8% (inactive); and `O=C(/C=C/c1cccnc1)NCCCCC1CCCN(C(=O)c2ccccc2)C1` (stereo not given), with 63.6% (inactive); and `C/C(=N\Nc1ccc(Cl)cn1)c1ccc2ccccc2n1`, with -15.3% (active).

In the case of `O=S(=O)(NCCNc1nccc(-c2c(-c3cccc(O)c3)nc3occn23)n1)c1ccccc1`, the growth is 55.3% (inactive).

`CCCCc1n(Cc2ccc3ccccc3c2)c2ccccc2[n+]1Cc1ccc2ccccc2c1`: the growth was -59.2% (active).

On to `O=c1oc2c(cc1-c1ccccc1)c(=O)[nH]c1ccccc12`, for which the growth was 98.1% (inactive).

With `CC1(C)O[C@H]2OC3CCC(=O)CC3(O)[C@H]2O1` (stereo not given in full), the growth was 102% (inactive). Under `CCOC(C)=N` stands 78.7% (inactive).

Take `COc1cc(C2C3=C(COC3=O)N(CCO)c3cc4c(cc32)CCC4)cc(OC)c1O` (stereo not given): the growth was -8.61% (active).

As to `Cc1cc(CC(C)CC(C)(C)C)n(O)c(=O)c1` (stereo not given) (tested in a mixture with another compound), the growth is -27.7% (active).

Regarding `NS(=O)(=O)c1ccc(CN=C2NC(=O)S/C2=C\c2ccc(Br)cc2)cc1`, the growth is 97.5% (inactive). Then `O=C(CCCCCCN1CC(=O)N2[C@@H](C3CCCCC3)c3[nH]c4ccccc4c3C[C@H]2C1=O)NO`, with 5.7% (active). Then `CN1CCN(Cc2ccc(NC(=O)c3cncc(C#Cc4cncc5[nH]ncc45)c3)cc2C(F)(F)F)CC1`, with -28.9% (active); and `C[Si](C)(C)Cc1ccccc1`, with 125% (inactive); and `O=C(N/N=C/c1c[nH]c2ccccc12)c1cc(-c2ccccc2)on1`, with 73.4% (inactive).

Take `CC(C)(C)c1cc(C[P+](c2ccc(Cl)cc2)(c2ccc(Cl)cc2)c2ccc(Cl)cc2)cc(C(C)(C)C)c1O`: the growth was 3.1% (active). Then `Cc1cccc(NC2=C(Cl)C(=O)c3nc(C)ccc3C2=O)c1`, with -14.9% (active); and `Cc1ccccc1-c1nc(C(Cl)Cl)nc2cc(-c3ccccc3)nn12`, with 92% (inactive); and `O=C(CS(=O)c1oc(-c2cccs2)nc1S(=O)(=O)c1ccc(Br)cc1)c1ccccc1` (stereo not given), with 87.9% (inactive). Then `COC1C/C(=N\O)C2OC(c3ccccc3)OCC2O1` (stereo not given), with 101% (inactive). Under `NS(=O)(=O)c1ccc(N2N=C(c3ccccc3)CCC2=O)cc1` stands 64.2% (inactive); under `CCCC/C(=N\N=C(N)N)c1ccc(F)cc1`, -30.9% (active). Turning to `CC[N+]1(CC)CC[N+]2(CCCC(C)CC2)CC1` (stereo not given), the growth was 101% (inactive).

With `Cc1nc(-n2[nH]c(=O)ccc2=O)sc1N=Nc1ccccc1`, the growth was 98% (inactive). On to `O=[N+]([O-])c1ccc(C(c2ccccc2)c2ccccc2)cc1`, for which the growth was 79.3% (inactive). In the case of `Cc1cnc(-c2ccc(-c3ccc(NC(=O)Nc4c(F)cc(F)cc4F)cc3F)c3c2C(=O)NC3)[nH]1`, the growth was 58.1% (inactive).

`COc1ccc(-c2cc(-c3ccc(Nc4nc(Nc5ccccc5)nc(Nc5ccc(Cl)cc5)n4)cc3)nc(N)c2C#N)cc1`: the growth was 33.1% (inactive).

Turning to `Nc1nc(N)c2nc(-c3cccc(O)c3)c(-c3cccc(O)c3)nc2n1`, the growth is 120% (inactive). Under `COc1cc(C2=NN(c3ccc(S(N)(=O)=O)cc3)C(c3ccc(Cl)cc3)C2)cc(OC)c1OC` (stereo not given) stands -25.8% (active); under `CCNCCNc1c(C)c(-c2ccc(C(F)(F)F)cc2)c(C#N)c2nc3ccccc3n12`, 74% (inactive); under `C[C@@H]1C(=O)N(C[C@H](Cc2ccccc2)NC(=O)OCc2ccccc2)[C@]1(Cc1ccccc1)C(=O)OCc1ccccc1`, 37.4% (inactive). Under `C=C1C(=O)O[C@H]2[C@H]1CC/C(COC(=O)CSCSCC(=O)OC/C1=C/CC[C@@]3(C)O[C@H]3[C@H]3OC(=O)C(=C)[C@@H]3CC1)=C\CC[C@@]1(C)O[C@@H]21` stands -53.9% (active); under `O=C1Nc2ccccc2/C1=C\c1c[nH]c2ccc(Br)cc12`, 73.1% (inactive); under `COc1ccc(-c2nnc3c4[nH]cnc4ncn23)c(OC)c1`, 12.8% (inactive). Under `CCCCn1c2cc(OCc3cn(-c4ccc(Cl)cc4)nn3)ccc2c2ccnc(C)c21` stands -46.5% (active); under `COc1ccc(C(=O)/C=C/c2cc3c(c(OC)c2)OCC(=O)N3)cc1`, 6.81% (active). In the case of `COc1ccc(C2CC(c3cccc(Nc4ccnc5cc(Cl)ccc45)c3)=NN2C=O)cc1` (stereo not given), the growth was -38.2% (active).

Turning to `Cc1csc(Nc2nc(-c3ccccn3)nc(C(Cl)(Cl)Cl)n2)n1`, the growth was 77.4% (inactive).

The values are drawn from PubChem BioAssay (NCI).
